Results filed as inconclusive are left out. Calls of active or inactive are those of the source. The calls were made as follows, unless noted: active = hit-call score of the fitted dose curve at least 0.9, where 1 is the maximum; inactive = score below 0.9.
Experiments:
[1] = BSK_3C_TissueFactor: BioMAP Diversity Plus: 3C Assay for Tissue Factor Biomarker Activity (AID 2282997); conditions: BioMAP 3C HUVEC, tissue factor biomarker readout; actives raise or lower the signal
In short: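 Tissue factor on primary human umbilical vein endothelium was read by ELISA 24 h after dosing, gain or loss relative to DMSO. Cytotoxicity ran alongside via SRB (0.1%, TCA-fixed, 560 nm).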

[2] = BSK_3C_uPAR: BioMAP Diversity Plus: 3C Assay for Urokinase-type plasminogen activator receptor (uPAR) Biomarker Activity (AID 2282998); conditions: BioMAP 3C HUVEC, uPAR biomarker ELISA; actives raise or lower the signal
In short: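 Endothelial primary cells of human umbilical vein origin received test chemical; 24 h later uPAR was assayed by ELISA. Fitting was bidirectional, DMSO as negative control.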

[3] = BSK_4H_Eotaxin3: BioMAP Diversity Plus: 4H Assay for Eotaxin 3 Biomarker Activity (AID 2283000); conditions: primary human endothelial cells (HUVEC); actives raise or lower the signal
In short: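 Human umbilical vein endothelial cells (BSK_4H system) dosed with test chemical; Eotaxin-3 (CCL26) measured by ELISA 24 h after dosing. Bidirectional curve fitting relative to DMSO negative control as baseline.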

[4] = read-out: Intercellular Adhesion Molecule 1 (ICAM1), ICAM1 (gene 3383); experiment: BSK_3C_ICAM1: BioMAP Diversity Plus: 3C Assay for Intercellular Adhesion Molecule 1 (ICAM1) Biomarker Activity (AID 2283003); conditions: primary human endothelial cells (HUVEC); actives raise or lower the signal
In short: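 Chemicals are dosed onto primary human umbilical vein endothelium (3C system). After 24 h, ICAM-1 is measured by ELISA, and responses are fitted bidirectionally relative to DMSO.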

[5] = read-out: Interleukin-1 alpha (IL1a), IL1A (gene 3552); experiment: BSK_BE3C_IL1a: BioMAP Diversity Plus: BE3C Assay for Interleukin-1 alpha (IL1a) Biomarker Activity (AID 2283016); conditions: primary human bronchial epithelial cells; actives raise or lower the signal
In short: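 Signal from IL-1a ELISA, taken 24 h after chemical dosing of human bronchial epithelial cells, is compared with DMSO as baseline using bidirectional curve fitting.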

[6] = read-out: Monocyte Chemoattractant Protein-1 (MCP1), CCL2 (gene 6347); experiment: BSK_3C_MCP1: BioMAP Diversity Plus: 3C Assay for Monocyte Chemoattractant Protein-1 (MCP1) Biomarker Activity (AID 2283017); conditions: primary human endothelial cells (HUVEC); actives raise or lower the signal
In short: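 MCP-1 was measured by ELISA 24 h after dosing in primary HUVEC 3C cultures and fitted in both directions relative to DMSO; cytotoxicity was checked by SRB total-protein staining in parallel wells.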

[7] = read-out: Interleukin-8 (IL8), CXCL8 (gene 3576); experiment: BSK_3C_IL8: BioMAP Diversity Plus: 3C Assay for Interleukin-8 (IL8) Biomarker Activity (AID 2283020); conditions: primary human endothelial cells (HUVEC); actives raise or lower the signal
In short: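 Endothelial primary cells of human umbilical vein origin are dosed with chemical; after 24 h the IL-8 biomarker is measured by ELISA, and concentration–response is fitted in both directions versus DMSO.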

[8] = BSK_3C_SRB: Viability Assessment in the BioMAP Diversity Plus: 3C Assay (AID 2283023); conditions: primary human endothelial cells (HUVEC);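 also: fitted both ways against DMSO so a hit may be signal rise or drop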
In short: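 Cytotoxicity readout in parallel HUVEC 3C cultures: after 24 h compound exposure, cells fixed with 10% TCA, stained with 0.1% SRB and read at 560 nm. Gain or loss relative to DMSO fitted.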

[9] = read-out: Urokinase-type plasminogen activator receptor (uPAR), PLAUR (gene 5329); experiment: BSK_4H_uPAR: BioMAP Diversity Plus: 4H Assay for Urokinase-type plasminogen activator receptor (uPAR) Biomarker Activity (AID 2283030); conditions: primary human endothelial cells (HUVEC); actives raise or lower the signal
In short: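 uPAR level read by ELISA on HUVEC cultures (BioMAP 4H) 24 h post-dosing, analyzed for gain or loss relative to DMSO. Parallel SRB staining assessed overt cytotoxicity.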

[10] = read-out: Plasminogen activator inhibitor-1 (PAI1), SERPINE1 (gene 5054); experiment: BSK_BE3C_PAI1: BioMAP Diversity Plus: BE3C Assay for Plasminogen activator inhibitor-1 (PAI1) Biomarker Activity (AID 2283037); conditions: primary human bronchial epithelial cells; actives raise or lower the signal
In short: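 Values derive from bidirectional fitting against DMSO baseline of PAI-1 levels, measured by ELISA in human bronchial epithelial cells 24 h after compound addition.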

[11] = read-out: urokinase plasminogen activator (uPA), PLAU (gene 5328); experiment: BSK_BE3C_uPA: BioMAP Diversity Plus: BE3C Assay for urokinase plasminogen activator (uPA) Biomarker Activity (AID 2283038); conditions: primary human bronchial epithelial cells; actives raise or lower the signal
In short: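 ELISA for uPA on human primary bronchial epithelial cultures 24 h post-treatment, gain or loss against DMSO. Parallel SRB staining (0.1% after 10% TCA fixation, 560 nm) assessed overt cytotoxicity.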

[12] = read-out: Tissue plasminogen activator (tPA), PLAT (gene 5327); experiment: BSK_BE3C_tPA: BioMAP Diversity Plus: BE3C Assay for Tissue plasminogen activator (tPA) Biomarker Activity (AID 2283041); conditions: primary human bronchial epithelial cells; actives raise or lower the signal
In short: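 Gain- or loss-of-signal in tPA, measured by ELISA, derived by bidirectional fitting against DMSO. Cells: human primary bronchial epithelial; read at 24 h after chemical dosing.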

[13] = read-out: Thrombomodulin, THBD (gene 7056); experiment: BSK_CASM3C_Thrombomodulin: BioMAP Diversity Plus: CASM3C Assay for Thrombomodulin Biomarker Activity (AID 2283051); conditions: primary human coronary artery smooth muscle cells; actives raise or lower the signal;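 also: thrombomodulin protein level measured by ELISA 24 h after dosing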
[14] = read-out: Interleukin-1 alpha (IL1a), IL1A (gene 3552); experiment: BSK_LPS_IL1a: BioMAP Diversity Plus: LPS Assay for Interleukin-1 alpha (IL1a) Biomarker Activity (AID 2283080); conditions: primary human HUVEC with PBMC; actives raise or lower the signal
In short: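 Readout is IL-1a level by ELISA, 24 h post-dose, fitted as gain or loss relative to DMSO. System: LPS-activated human primary co-culture of vascular endothelium and peripheral blood mononuclear cells, with parallel SRB total-protein cytotoxicity.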

[15] = BSK_LPS_PGE2: BioMAP Diversity Plus: LPS Assay for Prostaglandin E2 (PGE2) Biomarker Activity (AID 2283082); conditions: primary human HUVEC with PBMC; actives raise or lower the signal;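 as to AC50: secreted prostaglandin E2 measured by ELISA in LPS-stimulated co-culture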
In short: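 Compounds were added to the LPS co-culture of endothelium and PBMC, and PGE2 was measured by ELISA after 24 h. Responses in either direction were fitted with DMSO as baseline.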

[16] = CCTE_Harrill_HTTr_Viability_MCF7: CCTE's 6-hour Cell Viability Assessment for the High-Throughput Transcriptomics (HTTr) Platform, in MCF-7 cells cultured in DMEM + 10% fetal bovine serum, Harrill Lab (AID 2284010)
In short: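 Read-out is propidium iodide gain of signal by high-content imaging, reflecting membrane integrity loss. Measurements are taken 6 h after dosing, eight concentrations per chemical, with DMSO serving as baseline for bidirectional curve fitting.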

[17] = CCTE_Harrill_HTTr_Apoptosis_MCF7: CCTE's 6-hour Apoptosis Assessment for the High-Throughput Transcriptomics (HTTr) Platform, in MCF-7 cells cultured in DMEM + 10% fetal bovine serum, Harrill Lab (AID 2284011)
In short: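 High-content imaging of CellEvent Caspase 3/7 Green signal follows a six-hour exposure, with eight concentrations per chemical. MCF-7 cells grown in DMEM plus 10% fetal bovine serum; activity fitted in both directions against DMSO.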

[18] = biological target: Steroid hormone receptor ERR1 (Homo sapiens) (UniProt P11474); experiment: ATG_ERRa_TRANS: Attagene TRANS-FACTORIAL HepG2 Assay for human Estrogen-Related Receptor alpha (ERRa) (AID 2282971; active = hit-call score of the fitted dose curve at least 0.9, where 1 is the maximum); conditions: HepG2 Attagene TRANS reporter, ERRa transactivation
In short: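 Reporter transcripts from ERRa-Gal4 chimera activity measured in transiently transfected human HepG2 cells 24 hours after dosing, using RT-PCR with 6-FAM primer extension, HpaI digestion and capillary electrophoresis; DMSO is baseline.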

[19] = biological target: Estrogen-related receptor gamma (Homo sapiens) (UniProt P62508); experiment: ATG_ERRg_TRANS: Attagene TRANS-FACTORIAL HepG2 Assay for human Estrogen-Related Receptor gamma (ERRg) (AID 2282977; active = hit-call score of the fitted dose curve at least 0.9, where 1 is the maximum;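 also: hits increase reporter signal over DMSO so potencies reflect activators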); conditions: HepG2 Attagene TRANS reporter, ERRg transactivation
In short: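 Induction of reporter transcripts through a chimeric NR-Gal4 protein is quantified in transfected human HepG2 liver cells after 24 h chemical exposure, using RT-PCR with capillary electrophoresis detection and DMSO as baseline.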

[20] = biological target: human Thyroid Receptor alpha (THRa1), THRA (gene 7067) (UniProt P10827); experiment: ATG_THRa1_TRANS: Attagene TRANS-FACTORIAL HepG2 Assay for human Thyroid Receptor alpha (THRa1) (AID 2283014; active = hit-call score of the fitted dose curve at least 0.9, where 1 is the maximum)
In short: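 Transcripts from GAL4-UAS-driven reporters, measured after 24 h compound exposure by RT-PCR plus capillary electrophoresis of 6-FAM-labeled fragments, were fitted for gain of signal relative to DMSO. Cells: transiently transfected HepG2 expressing NR-Gal4 chimeras.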

Measured: AC50

Chain of Estrogen-related receptor gamma (Homo sapiens) (P62508 whole entry, looked up, the tested form may be a part): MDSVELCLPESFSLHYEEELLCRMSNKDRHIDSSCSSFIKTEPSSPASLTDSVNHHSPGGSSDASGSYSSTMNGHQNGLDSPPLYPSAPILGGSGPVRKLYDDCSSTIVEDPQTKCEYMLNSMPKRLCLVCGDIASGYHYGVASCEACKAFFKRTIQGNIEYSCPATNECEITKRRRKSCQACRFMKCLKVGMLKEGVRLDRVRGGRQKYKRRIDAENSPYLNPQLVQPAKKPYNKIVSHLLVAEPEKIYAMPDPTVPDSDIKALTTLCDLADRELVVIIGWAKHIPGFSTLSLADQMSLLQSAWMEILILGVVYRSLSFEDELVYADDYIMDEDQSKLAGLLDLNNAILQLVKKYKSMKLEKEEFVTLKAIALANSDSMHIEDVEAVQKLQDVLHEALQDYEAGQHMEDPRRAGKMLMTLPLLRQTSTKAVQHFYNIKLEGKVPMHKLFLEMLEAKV
Chain of Steroid hormone receptor ERR1 (Homo sapiens) (P11474 whole entry, looked up, the tested form may be a part): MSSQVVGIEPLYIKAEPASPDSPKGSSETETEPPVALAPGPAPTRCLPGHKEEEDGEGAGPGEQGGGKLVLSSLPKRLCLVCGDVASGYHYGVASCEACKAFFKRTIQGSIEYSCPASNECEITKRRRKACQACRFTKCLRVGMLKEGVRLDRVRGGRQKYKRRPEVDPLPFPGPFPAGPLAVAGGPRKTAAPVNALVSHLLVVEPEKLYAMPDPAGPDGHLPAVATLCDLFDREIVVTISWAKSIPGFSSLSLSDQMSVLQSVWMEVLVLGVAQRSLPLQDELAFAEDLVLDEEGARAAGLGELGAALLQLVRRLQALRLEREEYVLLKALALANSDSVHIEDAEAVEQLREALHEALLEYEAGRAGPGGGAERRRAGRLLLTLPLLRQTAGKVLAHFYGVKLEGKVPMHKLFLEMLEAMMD
Chain of human Thyroid Receptor alpha (THRa1), THRA (gene 7067) (P10827 whole entry, looked up, the tested form may be a part): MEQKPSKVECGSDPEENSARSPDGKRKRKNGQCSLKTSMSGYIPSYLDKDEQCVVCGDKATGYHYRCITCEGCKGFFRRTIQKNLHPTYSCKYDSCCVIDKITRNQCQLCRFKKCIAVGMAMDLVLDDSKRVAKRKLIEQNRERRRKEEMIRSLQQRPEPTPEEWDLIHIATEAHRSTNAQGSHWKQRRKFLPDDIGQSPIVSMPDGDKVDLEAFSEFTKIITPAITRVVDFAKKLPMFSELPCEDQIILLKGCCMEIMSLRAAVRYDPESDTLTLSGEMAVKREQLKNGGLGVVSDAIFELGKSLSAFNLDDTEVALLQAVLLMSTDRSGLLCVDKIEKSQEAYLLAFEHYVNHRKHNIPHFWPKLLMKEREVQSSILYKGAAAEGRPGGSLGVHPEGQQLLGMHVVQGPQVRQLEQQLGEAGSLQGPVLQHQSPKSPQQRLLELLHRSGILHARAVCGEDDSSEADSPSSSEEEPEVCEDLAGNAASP

CNC(=O)Oc1cc(C)c(SC)c(C)c1
active: [3] 20 µM | [8] 20 µM | [15] 11.8 µM
not listed: [18] | [19] | [20]
inactive: all other assays above

Clc1ccc(-c2ccccc2)cc1
active: [3] 30.5 µM | [8] 30.9 µM | [15] 17.2 µM
not listed: [20]
inactive: all other assays above

CCC(C)c1cc([N+](=O)[O-])cc([N+](=O)[O-])c1OC(=O)C=C(C)C (stereo not given)
active: [1] 9.89 µM | [2] 7.18 µM | [3] 6.83 µM | [4] 30.4 µM | [5] 20.9 µM | [6] 12.8 µM | [7] 0.00641 µM | [8] 12.9 µM | [9] 5.79 µM | [10] 11 µM | [11] 31.9 µM | [12] 6.13 µM | [14] 20 µM | [15] 5.41 µM
inactive: [13]

C[N+](C)(C)CC(=O)O
inactive: [16] | [17]

CN(N=O)c1ccccc1
inactive: [18]

O=c1[nH]c(Cl)c(Cl)cc1Cl
not listed: [16] | [20]
inactive: all other assays above

N#Cc1cc(I)c(O)c(I)c1
inactive: [18] | [19] | [20] | [16] | [17]

Nc1ccc([N+](=O)[O-])cc1N
inactive: [18] | [19]

COC(C)(C)CCC[C@H](C)C/C=C/C(C)=C/C(=O)OC(C)C
inactive: [19] | [7] | [10] | [11] | [15]
active: [1] 20 µM | [2] 33.5 µM | [3] 29.4 µM | [4] 30.4 µM | [5] 7.52 µM | [6] 36.9 µM | [8] 31.1 µM | [9] 32.6 µM | [12] 9.71 µM | [13] 14.3 µM | [14] 36.4 µM

Reference: PubChem BioAssay (EPA / NIEHS)
